Experimental data from PubChem BioAssay (NCI).
This is part of a sample that, as a whole, favours compounds with a hit. Of some 83,000 tested, about 20% had one in any assay.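 Testing used 96-well plates and a 48-hour single-concentration exposure. Example: -40 means 40% of the starting cells died.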 Values without a mark were called inactive. Calls of active or inactive are those of the source. The calls were made as follows: active = growth percent below 10; inactive = the rest.

How the values were obtained:
Assay in all cases: NCI-60 one-dose screen, 48 h (100 = growth as untreated, 0 = no growth, -100 = all killed)
Details in all cases: 10 µM unless noted
[1] = system: SR leukemia
[2] = system: RPMI-8226 leukemia
[3] = system: OVCAR-8 ovarian
[4] = system: OVCAR-5 ovarian
[5] = system: OVCAR-4 ovarian
[6] = system: SK-OV-3 ovarian
[7] = system: IGROV1 ovarian
[8] = system: OVCAR-3 ovarian
[9] = system: HS 578T breast
[10] = system: NCI/ADR-RES ovarian
[11] = system: BT-549 breast
[12] = system: MDA-MB-435 melanoma
[13] = system: SW-620 colon
[14] = system: MCF7 breast
[15] = system: HCT-116 colon
[16] = system: KM12 colon
[17] = system: T-47D breast
[18] = system: HCC-2998 colon

Row | SMILES | growth [1] | growth [2] | growth [3] | growth [4] | growth [5] [%] | growth [6] | growth [7] | growth [8] | growth [9] [%] | growth [10] | growth [11] | growth [12] | growth [13] | growth [14] | growth [15] | growth [16] | growth [17] | growth [18]
1 | Cc1ccc(S(=O)(=O)OC2COCOC2C(OS(=O)(=O)c2ccc(C)cc2)C2OCOCC2OS(=O)(=O)c2ccc(C)cc2)cc1 (stereo not drawn) | 96.2% | 107% | 103% | 101% | 118 | 107% | 110% | 110% | 107 | 110% | 98.2% | 108% | 108% | 103% | 105% | 107% | – | –
2 | C/C(=N\NC(=O)CC#N)c1cc2cc(Cl)ccc2o1 | 84.8% | 90.2% | 109% | 105% | 91.5 | 98.8% | 96.8% | 102% | 14.9 | – | 125% | 106% | 102% | 72.2% | 107% | 98.9% | 78.4% | –
3 | C#CCC1(c2ccc(F)c(F)c2)NS(=O)(=O)c2ccccc21 (stereo not drawn) | 76% | 109% | 93.9% | 107% | 105 | 96.9% | 94.3% | 109% | 101 | – | 110% | 107% | 108% | 94.1% | 95.5% | 102% | 85.4% | –
4 | COc1cc2nc(N3CCC[C@@H](NC4=CC(=O)c5ccccc5C4=O)C3)nc(N)c2cc1OC | -11.3% (active) | -44.1% (active) | -41.2% (active) | 110% | 81.5 | 112% | -82.3% (active) | -69.5% (active) | – | 99% | 118% | 64.7% | -60.6% (active) | -63.3% (active) | -83.6% (active) | -35.2% (active) | -40.9% (active) | 106%
5 | CCN(Cc1ccc(CN(CC)C(=O)C(Cl)(Cl)Cl)cc1)C(=O)C(Cl)(Cl)Cl | 32.8% | 32.5% | 89.6% | 101% | 74.7 | 91.2% | 94.9% | 74.4% | – | 86.6% | 78.3% | 83.7% | 89% | 89.2% | 56.4% | 81.5% | 78.2% | 92.4%
6 | O=S(=O)(NCCNc1cc(-c2cn(-c3ccccc3)nc2-c2ccccc2)ccn1)c1ccc(F)cc1 | 79.3% | 72.5% | 83% | 106% | 85.6 | 92.1% | 98% | 94.7% | 87.3 | – | 94.8% | 83.9% | 95.4% | 86.3% | 79.4% | 87.3% | 50.5% | 102%
7 | CCCC(C(=O)OCC)C(C)OC(=O)OCC (stereo not drawn) | 87.6% | 101% | 96.4% | 108% | 108 | 95.5% | 115% | 103% | – | 105% | 115% | 101% | 113% | 101% | 103% | 101% | 86.6% | 103%
8 | CCC(=O)Oc1cc(/C=C/C(=O)O[C@H]2C[C@H]3CN4CCc5c([nH]c6cc(OC)ccc56)[C@@H]4C[C@@H]3[C@@H](C(=O)OC)[C@@H]2OC)ccc1OC | 1.95% (active) | 39.9% | 86.8% | 87% | 56.9 | 86.5% | 88.5% | 73.1% | 56.5 | 87.1% | – | 67.1% | 83% | 48.2% | 53.3% | 95.3% | – | –
9 | O=C(c1c[nH]c2ccccc12)C(Sc1nc2ccccc2c(=O)[nH]1)c1ccccc1 (stereo not drawn) | 67.9% | 91.1% | 93.3% | 88% | 95.9 | 104% | 19.1% | 96.6% | 88.6 | 99.8% | 87.2% | 115% | 110% | 101% | 95.1% | 106% | – | –
10 | COc1ccc(-c2cn[nH]c2-c2cc(OC)c3c(c2)OCO3)cc1 | 5.61% (active) | -1.3% (active) | 11.7% | 46.1% | 51 | -1.1% (active) | -17.2% (active) | -12.3% (active) | – | 5.12% (active) | 59.3% | -55.4% (active) | 21.9% | 13.1% | 13.6% | 17.6% | 44% | 16.8%
11 | C[C@]12CC[C@@H]3c4cc(O)c(O)cc4CC[C@H]3[C@@H]1CC[C@@H]2O | 9.22% (active) | 30.9% | 51.6% | 98% | 49.7 | 29.5% | 60.2% | 11.5% | – | 28.5% | 37.7% | -45% (active) | 30.7% | 17.8% | 37.9% | 74.5% | 30.4% | 91.4%
12 | Cc1cc(NC(=O)COC(=O)c2sc3cc(F)ccc3c2Cl)no1 | 108% | 114% | 112% | 100% | 105 | 111% | -31.8% (active) | 120% | 123 | – | 117% | 108% | 108% | 106% | 103% | 108% | 102% | 112%
13 | COc1cc(CCn2nnc3c(NCCCCO)ncnc32)cc(OC)c1 | 96.4% | 95.7% | 101% | 121% | 99.2 | 111% | 109% | 107% | 101 | 104% | – | 97.9% | 97.9% | 99.6% | 97.7% | 103% | – | 102%
14 | O=C(CNc1ccc(Cl)cc1)Nc1ccc(-c2nc3ccccc3s2)cc1 | 11.5% | 46% | 66.4% | 121% | 23.1 | 89.7% | 34.3% | 28.9% | 84.1 | – | 16.7% | 62.8% | 22.6% | 11.5% | 23.3% | 80.7% | 4.58% (active) | -16.2% (active)
15 | COc1ccc(-c2nnc(COc3ccc(NC(=O)Nc4ccc(Cl)c(C(F)(F)F)c4)cc3F)o2)cc1 | -30.1% (active) | -26.2% (active) | 14.5% | 8.75% (active) | 20.2 | 22.1% | 26% | -0.826% (active) | – | 5.91% (active) | -2.18% (active) | 4.03% (active) | 9.95% (active) | 2.31% (active) | 4.43% (active) | 4.64% (active) | 9.17% (active) | 13.8%
16 | O=C(/C=C/CN1CCOCC1)Nc1cc2c(Nc3ccc(F)c(Cl)c3F)ncnc2cc1OCCOC(F)F | 60.7% | 17.8% | 49.6% | 49.6% | 54.7 | 11.8% | -11.1% (active) | 48.9% | 23.1 | – | 54.3% | 69.1% | 89.7% | 60.7% | 49.4% | 74.1% | 1.51% (active) | 69.1%
17 | O=C(O)Cc1ccc2c(c1)Cc1cccnc1O2 | 96.8% | 105% | 103% | 101% | 101 | 103% | 96.6% | 108% | 107 | – | 101% | 103% | 106% | 94.6% | 100% | 98.7% | 89.3% | 99%
18 | Cc1nc(Nc2cccnc2)sc1C(=O)/C=C/c1ccc(Cl)cc1 | 6.11% (active) | -4.94% (active) | 14.9% | 37.3% | 82.4 | 81.3% | 14.9% | 7.38% (active) | 98.9 | – | 15.2% | 5.05% (active) | 6.92% (active) | 13.2% | 26.8% | 12.9% | – | 84.8%
